CtBP-E1A blk: qHTS Assay for Inhibitors of the CtBP/E1A Interaction; AlphaScreen GST-E1A/His-CtBP binding, 1536-well; active compounds read low; activity change, % (no concentration beside the values); 0.49% of 340,000 active; in the data active = activity change below about -65%; inconclusive = mostly about -30% to -63%; note: % is set by controls: 0 for no effect and ±100 for the full control effect
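AlphaScreen with 125 nM GST-E1A and 125 nM His-CtBP (5X stocks) in Tris pH 8.0, 300 mM NaCl, BSA, Tween 20, TCEP. Compounds preincubated 2 h at 37 deg C, then glutathione donor/nickel acceptor beads added for 1 h at 37 deg C in dark.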
Six1-Eya2 blk: qHTS Assay for Inhibitors of the Six1/Eya2 Interaction | 0.56% of 360,000 active | activity change, % (test concentration not listed) | AID 651725, 2012 | AlphaScreen GST-Six1/His-Eya2 binding, biochemical; active compounds read low | Homeobox protein SIX1 (Homo sapiens) + Protein phosphatase EYA2 (Homo sapiens), …; in the data active = activity change below about -65%; inconclusive = mostly about -30% to -63%; note: % is set by controls: 0 for no effect and ±100 for the full control effect
Target sequence (O00167 whole entry, looked up): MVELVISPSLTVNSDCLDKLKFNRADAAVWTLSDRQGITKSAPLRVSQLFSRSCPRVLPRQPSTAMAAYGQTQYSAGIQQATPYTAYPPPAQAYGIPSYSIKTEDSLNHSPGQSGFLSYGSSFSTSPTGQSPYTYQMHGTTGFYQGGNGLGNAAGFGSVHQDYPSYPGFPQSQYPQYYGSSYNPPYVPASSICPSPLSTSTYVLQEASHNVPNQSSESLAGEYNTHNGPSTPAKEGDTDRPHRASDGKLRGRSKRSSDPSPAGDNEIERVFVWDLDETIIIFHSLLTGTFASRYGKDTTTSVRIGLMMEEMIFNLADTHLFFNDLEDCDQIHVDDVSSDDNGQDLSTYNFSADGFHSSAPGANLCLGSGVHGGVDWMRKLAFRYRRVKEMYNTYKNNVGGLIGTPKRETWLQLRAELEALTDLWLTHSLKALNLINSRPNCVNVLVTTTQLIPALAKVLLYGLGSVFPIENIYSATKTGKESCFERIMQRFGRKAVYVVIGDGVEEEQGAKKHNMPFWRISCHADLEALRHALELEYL
Target sequence (Q15475 whole entry, looked up): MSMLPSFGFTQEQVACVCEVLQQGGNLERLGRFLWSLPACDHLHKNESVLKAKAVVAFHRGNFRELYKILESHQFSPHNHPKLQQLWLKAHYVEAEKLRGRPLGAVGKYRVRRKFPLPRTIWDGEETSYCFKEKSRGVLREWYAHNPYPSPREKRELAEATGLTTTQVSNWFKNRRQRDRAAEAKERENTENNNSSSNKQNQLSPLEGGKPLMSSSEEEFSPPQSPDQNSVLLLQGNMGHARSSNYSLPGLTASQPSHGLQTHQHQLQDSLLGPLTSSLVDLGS
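GST-Six1 + His-Eya2 (5X stock: 250/500 nM); Tris pH 8.0, 300 mM NaCl, 0.05% BSA, 0.02% Tween 20; GSH donor/Ni acceptor beads; 1 h 37 °C dark; AlphaScreen readout.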
ATXN2 expr inh: Primary qHTS for Inhibitors of ATXN expression; HEK-293 ATXN2-luciferase reporter, luminescence, 24 h; Potency, µM (titrated, usually from 57 µM), inactives show top-dose activity change, negative = inhibition, hits mostly inhibitors; 0.72% of 360,000 active; AID 1745845, 2022; note: potency is the fitted concentration of half-maximal effect; % is set by controls: 0 for no effect and ±100 for the full control effect; nearly all actives have a fitted effect of over 55% in size
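qHTS (up to 57 uM final) was run with 24 h compound exposure of reporter cells at 37 °C. Each well was multiplexed: SteadyGlo luminescence measured ATXN2-luciferase expression after a fluorogenic Gly-Phe-AFC viability readout (25 uM final).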
ATXN viability: Viability Counterscreen for Primary qHTS for Inhibitors of ATXN expression. S2 cells (HEK-293 line with an ATXN2-luciferase reporter) viability, CellTiter-Fluor protease fluorescence, 24 h. Potency, µM (series often up to 56.7 µM), actives largely listed as cytotoxic. 0.49% of 400,000 active. AID 651635, 2014; note: potency is the fitted concentration of half-maximal effect; nearly all actives have a fitted effect of over 40% in size
HepG2 viability: qHTS for Inhibitors of TGF-b: Cytotox Counterscreen | HepG2 CAGA-GFP viability, ATP luminescence, 18 h | Potency, µM (top dose mostly 46.1 µM), without a hit: at the top dose activity change, negative = cytotoxicity, usual class: cytotoxic | 0.76% of 410,000 active | AID 588856, 2011; note: potency is the fitted concentration of half-maximal effect
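HepG2 CAGA-GFP cells (1000/well, DMEM with 1% FBS) received compound, then TGF-beta at 500 pg/mL final, and were incubated 18 hours at 37 degrees C. Viability was read by CellTiter-Glo luminescence. Media-only wells were set as complete cell-killing and DMSO as no toxicity.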
TGFb SMAD3 inh: qHTS for Inhibitors of TGF-b; 1.2% of 410,000 active; AID 588855, 2011; HepG2 CAGA-GFP TGF-b/SMAD3 reporter, GFP fluorescence, 18 h; TGF-beta stimulated, 500 pg/mL final; Potency, µM (top dose mostly 46.1 µM), for the others: at the top dose activity, negative = inhibition, usual class: inhibitors; note: potency is the fitted concentration of half-maximal effect; % is set by controls: 0 for no effect and ±100 for the full control effect; nearly all actives have a fitted effect of over 65% in size
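HEPG2 CAGA-GFP reporter cells (1000/well, DMEM with 1% FBS) received compounds, then recombinant TGF-beta at 500 pg/mL final for 18 hours at 37 degrees C. Per-cell GFP summed per well was normalised to unstimulated and stimulated DMSO controls before curve fitting.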
* marks the source's active call; other numbers are inactive results; i = inactive; ? = inconclusive; nt = not tested or not shown; ! = not confirmed by another sample. Rows were chosen to be rich in hits. Some 2.8% of all compounds tested hit in one or more screens of this group. Unless noted, calls come from the whole dose curve; as a rule, active = well fitted curve in the direction sought with a large enough effect; inconclusive = small, poorly fitted or top-dose-only effect, or another doubt; inactive = no such curve, though single readings can be large; an effect the other way counts as inactive or inconclusive.

SMILES	CtBP-E1A blk	Six1-Eya2 blk	ATXN2 expr inh	ATXN viability	HepG2 viability	TGFb SMAD3 inh
CCCCOC(=O)c1c(C)oc2ccc(NS(=O)(=O)c3ccc4c5c(cccc35)C(=O)N4)cc12	5	-19	?	i	-18%	14µM*
O=C(Nc1ccccc1F)c1ccc2c(Cl)c3c(nc2c1)CCC3	nt	nt	-68%	i	10µM*	?
CCOC(=O)C1=C(C)NC(C)=C(C(=O)OCC)C1c1ccccc1/C=C/C(=O)OC(C)(C)C	nt	nt	35µM*	?	nt	nt
O=S(=O)(c1ccccc1)c1nc(-c2cccs2)oc1SCc1ccccc1F	nt	nt	-4%	i	-16%	-5%
Cc1ccc(NC(=O)CCS(=O)(=O)c2ccc(Br)s2)c(Br)c1	nt	nt	10%	i	-19%	-1%
O=C(Cn1sc2ccccc2c1=O)Nc1ccc(F)cc1	2	-3	?	nt	22µM*	18µM*
Cc1ncc2c(c1CNC(=O)c1ccsc1)CCN(C(=O)c1c(F)cccc1Cl)C2	nt	nt	nt	i	nt	nt
Cc1ccc(S(=O)(=O)/N=C2\C=C(Nc3cccc(C(=O)O)c3)C(=O)c3ccccc32)cc1	?	?	?	?	-111%	13µM*
CC(C)C(NS(C)(=O)=O)c1nnc2n1CCN(Cc1ccc3cccnc3c1)CC2 (configuration not stated)	nt	nt	nt	i	nt	nt
Cc1cccc(C(=O)Nc2cccc(C(=O)N/N=C/c3ccncc3)c2)c1	-10	-5	6%	i	8%	-10%
COc1ccccc1CN1CCC(CNC(=O)c2cnn(-c3ccc(C)c(C)c3)c2C2CCN(C(=O)OC(C)(C)C)CC2)CC1	nt	nt	nt	nt	-87%	?
Cc1cnc(-n2ncc(C(=O)NCc3ccncc3)c2C2CC2)nc1-c1cccs1	nt	nt	nt	i	nt	nt
Cc1cc(C)c2c(c1)-c1c(ssc1=S)C(C)(C)N2C(=O)CSc1nncn1C	-67*	-67*	?	?	-25%	6.3µM*
O=C(NNC(=O)c1ccc(Oc2cc(Cl)cc(Cl)c2)o1)c1ccccc1	nt	-3	nt	?	-84%	20µM*
COc1ccc(/C=C/C(=O)c2ccccc2)cc1COc1ccc(F)cc1	0	2	?	?	-18%	1%
Oc1c(C=C2N=c3ccccc3=N2)sc(=S)n1-c1ccccc1	3	-1	0%	i	-7%	2%
O=C(O)Cn1cc(/C=N/Nc2ccc([N+](=O)[O-])cn2)c2ccccc21	15	-28	2%	?	-17%	1%
c1ccc(CNc2nc(N3CCOc4ccccc43)nc3c2CCCC3)cc1	nt	nt	0%	nt	nt	nt
O=S(=O)(NCC(c1cccs1)S(=O)(=O)c1ccccc1)c1ccc(F)cc1 (configuration not stated)	nt	nt	nt	nt	-59%	4µM*
CCOc1ccccc1CNC(=O)C1CCN(c2nnc(C)c3c(C)n(-c4ccc(C)cc4)nc23)CC1	1	-5	?	nt	10µM*!	11µM*
CCCc1cc(N2CCN(C(=O)c3ccco3)CC2)n2c(nc3ccccc32)c1C#N	-67*	?	-32%	i	-2%	4%
COc1ccc(S(=O)(=O)NCCOc2cccc3cccnc23)cc1OC	4	3	2%	?	0%	0%
Cc1sc2ncnc(N/N=C/c3cccc(O)c3)c2c1C	-24	?	40%	nt	-27%	?
CCc1ccc(OCC(=O)NC(NC(=S)Nc2ccccc2)C(Cl)(Cl)Cl)cc1 (configuration not stated)	8	4	?	i	11µM*	?
Cc1noc(C)c1C(=O)OCC(=O)Nc1cccc(S(=O)(=O)N(C)C)c1	-10	13	-3%	i	4%	-11%
SMILES	CtBP-E1A blk	Six1-Eya2 blk	ATXN2 expr inh	ATXN viability	HepG2 viability	TGFb SMAD3 inh
Cc1cc(C(=O)N/N=C/c2cc(Cl)cc([N+](=O)[O-])c2O)c2ccccc2n1	-91*	-89*	?	i	4%	-20%
CCNC(=O)c1c(NC(=O)c2nc(S(=O)(=O)CC)ncc2Cl)sc2c1CCCC2	nt	nt	nt	nt	4µM*	1.4µM*
O=Cc1cc(N=Nc2ccccc2Cl)ccc1O	1	-17	-32%	34µM*	-17%	?
CCC(C(=O)Nc1cccc(C#N)c1)n1nc(-c2ccccc2)ccc1=O (configuration not stated)	nt	nt	-12%	i	-10%	-18%
COc1cccc(/C=N/NC(=S)Nc2cccc(S(=O)(=O)N(C)C)c2)c1	-13	-4	-30%	i	-27%	-21%
COc1cc(CN2CCC3(CCC(CNC(=O)c4ccco4)O3)CC2)ccc1O (configuration not stated)	nt	nt	nt	i	nt	nt
Cc1cc(NC(=O)CCS(=O)(=O)c2nc(-c3ccccc3)cc(C(F)(F)F)n2)no1	11	-2	?	20µM*	-105%	?
Nc1ccc(-c2cc3ccccc3oc2=O)cc1	-2	2	0.28µM*	nt	-26%	13%
O=S1(=O)N[C@H](Cc2ccccc2)COc2cccc(N3CCN(Cc4ccccc4F)CC3)c21	-8	-21	?	18µM*	nt	nt
Nc1c(Cl)cnn(-c2ccccc2)c1=O	-9	4	-16%	i	52%	0%
CC(C)C[C@H]1CN([C@@H](Cc2ccc(O)cc2)CN2CCC[C@@H]2CN2C(=S)NC[C@@H]2Cc2ccccc2)C(=S)N1CC1CCCCC1	-13	-17	0%	?	-30%	11µM*
Cc1ccccc1C1(CC(=O)N2CC3CC4CC(C3)CC2C4)CC(=O)N(Cc2cccnc2)C1=O (configuration not stated)	nt	nt	nt	i	nt	nt
O=C(Nc1nc(-c2cc(Cl)sc2Cl)cs1)c1ccc(Br)s1	1	2	?	?	0%	1%
CCC(C)n1c(=N)c(C(=O)NCc2ccccc2)cc2c(=O)n3cc(C)ccc3nc21 (configuration not stated)	nt	nt	-10%	nt	-10%	?
COc1cccc2c(NCc3ccccc3)nc(-n3c(N)nc4ccccc43)nc12	nt	nt	27µM*	nt	nt	nt
COc1ccc(C(=O)NN/C=C/C(=O)c2ccc(Br)cc2)cc1	-21	4	nt	?	-29%	?
Clc1ccccc1-c1nnc(-c2ccccc2CNc2ccc(Br)cc2)o1	nt	nt	20%	i	5%	-34%

Assay outcomes from PubChem BioAssay.
